# Test results: the supplement of paper PMC6953052
# In all, about 1,700 compounds were measured (“fraction of GFP-LC3-positive cells (≥5 vesicles/cell)”: median about 0.43, highest 2% from about 0.81 on). For the sample, the highest values were picked, then their nearest neighbours and some compounds at random.
# Test system: CbCln3 Δex7/8/Δex7/8 GFP-LC3 cerebellar neuronal cells
# Assay: fraction of GFP-LC3-positive cells (≥5 vesicles/cell); higher = more autophagosome accumulation
# Summary of the method: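 Compound (~50 nL in DMSO) was pin-transferred in duplicate onto wild-type or mutant CbCln3 cerebellar cells stably expressing GFP-LC3, seeded at 2 × 10^3/well in 384-well plates, for 24 h at 33 °C. After fixation in 3.2% PFA, three fields per well were imaged at 10×. The value reported is the duplicate average of the fraction of cells meeting a vesicle-count threshold, with CellProfiler counting GFP-LC3 vesicles per cell and out-of-focus images excluded. Cells met the threshold at 5 or more vesicles.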
row,Structure (SMILES),fraction of GFP-LC3-positive cells
1,CC(=O)OC(C)C[N+](C)(C)C.[Cl-] (stereo not drawn) [Methacholine chloride],0.309
2,CCCc1cc(=O)[nH]c(=S)[nH]1 [Propylthiouracil],0.375
3,O=C(O)/C=C/c1ccc(O)c(O)c1 [Caffeic acid],0.359
4,COc1ccc(C(=O)c2ccccc2)c(O)c1 [Oxybenzone],0.465
5,COC(=O)/C=C/c1cc(O)ccc1O,0.924
6,CCC[C@@H]1C[C@@H](C(=O)N[C@@H](C2O[C@H](SC)[C@H](O)[C@@H](O)[C@H]2O)[C@H](C)Cl)N(C)C1.Cl (stereo partly drawn) [Clindamycin hydrochloride],0.462
7,O=C1Nc2ccc([N+](=O)[O-])cc2C1=O [5-Nitroisatin],0.469
8,CCCCNc1cc(C(=O)O)cc(S(N)(=O)=O)c1Oc1ccccc1 [bumetanide],0.319
9,CCCCN(CCCC)CCC(O)c1cc2c(Cl)cc(Cl)cc2c2cc(C(F)(F)F)ccc12.Cl (stereo not drawn) [Halofantrine hydrochloride],0.319
10,CCCCC[C@H](O)/C=C/C=C\C=C\C=C\[C@@H](O)[C@@H](O)CCCC(=O)O [Lipoxin A4],0.498
11,"OCC(O)CN1CCN(c2ccccc2)CC1 (racemic) [Dropropizine (R,S)]",0.442
12,Cl.OC(CCN1CCCCC1)(c1ccccc1)C1C[C@@H]2C=C[C@H]1C2 (stereo partly drawn) [Biperiden hydrochloride],0.447
13,CC[N+](CC)(CC(=O)Nc1c(C)cccc1C)Cc1ccccc1.O=C([O-])c1ccccc1 [Denatonium benzoate],0.424
14,"Nc1ncnc2c1ncn2[C@@H]1O[C@@H]2COP(=O)(O)OC2C1O (single isomer, unassigned; (-)) [(-)-Adenosine 3',5'-cyclic monophosphate]",0.271
15,COCCOC(=O)C1=C(C)NC(C)=C(C(=O)OC(C)C)C1c1cccc([N+](=O)[O-])c1 (stereo not drawn) [Nimodipine],0.35
16,Cl.N=C(N)NC(=O)c1nc(Cl)c(N)nc1N.O.O [Amiloride hydrochloride dihydrate],0.398
17,CC(=O)O[C@H]1C(=O)[C@@]2(C)[C@H]([C@H](OC(=O)c3ccccc3)[C@]3(O)C[C@H](OC(=O)[C@H](O)[C@@H](NC(=O)c4ccccc4)c4ccccc4)C(C)=C1C3(C)C)[C@]1(OC(C)=O)CO[C@@H]1C[C@@H]2O [Paclitaxel],0.843
18,CC(=O)O[C@H]1C(=O)[C@@]2(C)C([C@H](OC(=O)c3ccccc3)[C@]3(O)C[C@H](OC(=O)[C@H](O)[C@@H](NC(=O)c4ccccc4)c4ccccc4)C(C)=C1C3(C)C)[C@]1(OC(C)=O)CO[C@@H]1C[C@@H]2O (stereo partly drawn) [taxol =paclitaxel],0.89
19,COc1c(C=O)c(O)cc2c1C(=O)c1ccccc1C2=O [damnacanthal],0.173
20,"O.Oc1cc(O)c2c(c1)OC(c1ccc(O)c(O)c1)C(O)C2 (racemic) [Catechin-(+,-) hydrate]",0.337
21,CC/C=C\C[C@H](O)/C=C/C=C\C/C=C\C/C=C\CCCC(=O)O,0.434
22,CCCCCCCC/C=C/CCCCCCCCC(=O)O [10(E)-Nonadecenoic acid],0.516

row,Structure (SMILES),fraction of GFP-LC3-positive cells
1,CCCCCCCC/C=C/CCCCCCCCC(=O)O [10(Z)-Nonadecenoic acid],0.551
2,NC[C@H]1O[C@H](O[C@H]2[C@H](O)[C@@H](O[C@H]3O[C@H](CO)[C@@H](O)[C@H](N)[C@H]3O)[C@H](N)C[C@@H]2N)[C@H](N)C[C@@H]1O [Tobramycin],0.5
3,COc1cc(N)c(Cl)cc1C(=O)NC1CCN(Cc2ccccc2)CC1.O=C(O)/C=C\C(=O)O [Clebopride maleate],0.506
4,CC(C(O)c1ccc(O)cc1)N1CCC(Cc2ccccc2)CC1.O=C(O)C(O)C(O)C(=O)O (stereo not drawn) [Ifenprodil tartrate],0.481
5,Cl.Fc1ccc([C@@H]2CCNC[C@H]2COc2ccc3c(c2)OCO3)cc1 [Paroxetine Hydrochloride],0.5
6,Nc1ccc(S(=O)(=O)Nc2ccc(Cl)nn2)cc1 [Sulfachloropyridazine],0.368
7,CC1CNc2c(cccc2S(=O)(=O)N[C@@H](CCCNC(=N)N)C(=O)N2CC[C@@H](C)C[C@@H]2C(=O)O)C1 (stereo partly drawn) [Argatroban],0.486
8,"CCCCC[C@H](O)/C=C/C=C/C=C/[C@@H](O)C/C=C\CCCC(=O)O [8(S),15(S)-DiHETE all trans]",0.456
9,CCN(CC)CCOC(=O)c1ccc(N)cc1.Cl [Procaine hydrochloride],0.483
10,C[C@]12C=CC(=O)C=C1CC[C@@H]1[C@@H]2[C@@H](O)C[C@@]2(C)[C@H]1CC[C@]2(O)C(=O)CO [Prednisolone],0.183
11,CCCCOc1ccc(C(=O)CCN2CCCCC2)cc1.Cl [Dyclonine hydrochloride],0.322
12,NC(=O)c1cc[n+](CC2=C(C(=O)[O-])N3C(=O)[C@@H](NC(=O)[C@@H](c4ccccc4)S(=O)(=O)[O-])[C@H]3SC2)cc1.[Na+] [Cefsulodin sodium salt],0.367
13,CC1(C)[C@@H](OC(=O)CCC(=O)[O-])CC[C@]2(C)[C@H]3C(=O)C=C4[C@@H]5C[C@@](C)(C(=O)[O-])CC[C@]5(C)CC[C@@]4(C)[C@]3(C)CC[C@@H]12.[Na+].[Na+] [Carbenoxolone disodium salt],0.269
14,CCCCCCCCCCCCCCCCCCc1ccc(C(=O)/C=C/C(=O)O)cc1,0.48
15,CCCCc1ccc2[nH]c(NC(=O)OC)nc2c1 [Parbendazole],0.927
16,COC(=O)Nc1nc2cc(Sc3ccccc3)ccc2[nH]1 [Fenbendazole],0.648
17,CCCCCCCCCCCCCCCC(=O)NCCc1ccc(O)c(O)c1 [Palmitoyl dopamine],0.456
18,COC(=O)Nc1nc2cc(SC(C)C)ccc2[nH]1 [Methiazole],0.836
19,CCCSc1ccc2[nH]c(NC(=O)OC)nc2c1 [Albendazole],0.899
20,NCc1ccccc1CC(=O)N[C@@H]1C(=O)N2C(C(=O)O)=C(CSc3nnnn3CC(=O)O)CS[C@H]12 [Ceforanide],0.519
21,CC1CCc2cc(F)cc3c(=O)c(C(=O)O)cn1c23 (stereo not drawn) [Flumequine],0.273
